Screening results: PubChem BioAssay, National Center for Advancing Translational Sciences (NCATS)
In the library only some 2.3% were active in any assay of this set; here they are far more common.
TRPV1 PAM: human TRPV1 potentiation; 320,000 tested, 0.02% active; TRPV1-expressing cells, Fluo-8 calcium influx, capsaicin EC20 potentiation; potentiation, % at 8.33 µM; Q8NER1; AID 540277; in the data active = potentiation above about 80%; inconclusive = between about 30% and that limit
Target sequence (Q8NER1 whole entry, looked up): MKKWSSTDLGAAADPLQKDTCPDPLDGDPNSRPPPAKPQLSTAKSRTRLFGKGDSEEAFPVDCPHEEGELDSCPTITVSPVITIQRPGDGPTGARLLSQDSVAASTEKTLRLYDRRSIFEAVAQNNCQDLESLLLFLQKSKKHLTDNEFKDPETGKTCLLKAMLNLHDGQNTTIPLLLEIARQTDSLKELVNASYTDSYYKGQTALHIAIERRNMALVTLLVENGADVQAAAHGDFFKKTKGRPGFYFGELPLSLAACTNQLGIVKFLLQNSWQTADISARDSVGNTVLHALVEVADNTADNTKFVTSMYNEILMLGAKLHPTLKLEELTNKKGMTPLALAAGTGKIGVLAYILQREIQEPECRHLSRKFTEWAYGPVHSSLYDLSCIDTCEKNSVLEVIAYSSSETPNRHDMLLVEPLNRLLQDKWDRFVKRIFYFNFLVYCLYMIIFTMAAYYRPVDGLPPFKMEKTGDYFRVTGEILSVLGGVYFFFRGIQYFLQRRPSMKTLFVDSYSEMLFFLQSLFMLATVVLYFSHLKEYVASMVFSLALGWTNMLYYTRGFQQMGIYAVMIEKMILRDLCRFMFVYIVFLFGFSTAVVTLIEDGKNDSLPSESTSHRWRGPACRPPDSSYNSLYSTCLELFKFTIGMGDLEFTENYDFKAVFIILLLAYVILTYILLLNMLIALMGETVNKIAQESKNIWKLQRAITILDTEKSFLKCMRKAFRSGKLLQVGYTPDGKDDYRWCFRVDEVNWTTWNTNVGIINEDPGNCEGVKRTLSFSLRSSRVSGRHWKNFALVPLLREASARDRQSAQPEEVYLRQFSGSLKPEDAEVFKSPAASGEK
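TRPV1-expressing cells were cultured overnight at 35.5C and loaded with Fluo-8 calcium dye for 40 to 90 min at room temperature. After a 10 s baseline, compound was added and calcium influx was read kinetically for 3 min (ex 480/em 520 nm).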
FUS suppressor: rescues growth of FUS-expressing yeast; S. cerevisiae FUS-expressing, growth rescue, OD600, 24 h; Potency, µM (top dose mostly 76.6 µM), actives largely listed as activators; 390,000 tested, 0.24% active; AID 1347120; note: nearly all actives have a fitted effect of over 55% in size
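Cultures pregrown in 2.5% raffinose medium are shifted to minimal medium containing 2% galactose to express toxic FUS. Compounds are tested at several concentrations. After 24hr at 30C, growth is quantified at 600 nm absorbance.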
ELG1 repair inh: ELG1-dependent DNA repair inhibition; 330,000 tested, 2.3% active; Potency, µM (series often up to 46.1 µM), usual class: inhibitors; HEK293T ELG1-luciferase reporter, luminescence, 16 h; DNA damage induced by 5-fluorouridine; AID 504467; note: nearly all actives have a fitted effect of over 55% in size
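Quantitative HTS, concentration-response format. 2,000 cells/well co-treated with 5-fluorouridine and compound, 16 hr in 5% CO2 at 37 °C; ONE-Glo luminescence read after 30 min.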
TRPV1 ag: activates the human vanilloid receptor TRPV1; Q8NER1; TRPV1-expressing cells, Fluo-8 calcium influx, agonist mode; activation, % at 8.33 µM; 320,000 tested, 0.19% active; AID 540275; in the data active = activation above about 80%; inconclusive = between about 30% and that limit
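TRPV1-expressing cells were cultured overnight at 35.5C and loaded with Fluo-8 calcium dye for 40 to 90 min at room temperature. After a 10 s baseline, compound was added and calcium influx was read kinetically for 3 min (ex 480/em 520 nm).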
Giardia killer: Giardia lamblia killing | 340,000 tested, 0.15% active | Giardia lamblia trophozoite viability | activity change, % at 7.66 µM, hits read low; in the data active = activity change below about -80%; inconclusive = between about -30% and that limit;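 note: parasites exposed to compound for two days anaerobically before the ATP read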
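Luminescence from cellular ATP indicates surviving trophozoites (100 cells/well) following 48 hrs anaerobic compound treatment at 37 deg C; signal develops 15-30 min at room temperature.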
Of the large screens only hits and unclear results are named; the others gave an inactive call. Unless noted, calls come from the whole dose curve; as a rule, active = well fitted curve in the direction sought with a large enough effect; inconclusive = small, poorly fitted or top-dose-only effect, or another doubt; inactive = no such curve, though single readings can be large; an effect the other way counts as inactive or inconclusive.

O=C(Nc1cccc(S(=O)(=O)N2CCCC2)c1)c1ccc2c(=O)n3c(nc2c1)CCCCC3	ELG1 repair inh 5.8µM
CCc1ccc(OCC(=O)Nc2ccncc2)cc1	TRPV1 ag inconclusive
Cc1ccc(/C=N/NC(=O)c2cc(-c3ccncc3)nc3ccccc23)o1	none
C=CCCC(=O)Nc1nc(C)c(-c2csc(Nc3cccc(OC)c3)n2)s1	ELG1 repair inh 14.6µM
COc1ccc(Cn2c(CNS(=O)(=O)c3ccc(Cl)s3)nc3cccnc32)cc1	none (no result: TRPV1 PAM, ELG1 repair inh, TRPV1 ag, Giardia killer)
CC(C)c1ccc(OCC(=O)Nc2ccncc2)cc1	TRPV1 ag 94.8
O=C(Nc1ccc(C(=O)OCc2cc(=O)n3c4c(sc3n2)CCCC4)cc1)c1cccc(F)c1	none (no result: TRPV1 PAM, ELG1 repair inh, TRPV1 ag, Giardia killer)
O=C(Cc1cccc([N+](=O)[O-])c1)Nc1cccc(C(=O)N2CCCCC2)c1	ELG1 repair inh 16µM (no result: TRPV1 PAM, TRPV1 ag)
CCCn1c(SCC(=O)N2CCCC2)nc2c1c(=O)n(C)c(=O)n2C	none
COc1ccc(C(=O)N/N=C/c2ccc(OC)c(CN3CCN(c4ccc(F)cc4)CC3)c2)cc1	ELG1 repair inh 21µM
CC(=O)Nc1ccc(NC(=O)c2ccc(Cl)c(S(=O)(=O)N3CCc4ccccc43)c2)cc1	none (no result: TRPV1 PAM, FUS suppressor, ELG1 repair inh, TRPV1 ag)
Cc1ccc(CNC(=O)CSc2ccsc2[N+](=O)[O-])cc1	ELG1 repair inh inconclusive, Giardia killer -88.0
COc1ccc(NC(=O)NNC(=O)c2cc(C3CC3)nc3ccccc23)c(OC)c1	ELG1 repair inh 13µM
Cc1ccc(CNC(=O)c2ccc([N+](=O)[O-])o2)cc1	ELG1 repair inh inconclusive, Giardia killer -86.5
COc1ccc(CN2CCN(C(=O)c3cccc4ccccc34)CC2)cc1Br	ELG1 repair inh inconclusive
O=C(N[C@@H]1C/C=C\C[C@@H](CC(=O)N(CCO)Cc2ccccc2)C(=O)NC[C@H](c2ccccc2)OC1=O)OCC1c2ccccc2-c2ccccc21	FUS suppressor inconclusive, ELG1 repair inh 15µM (no result: TRPV1 PAM, TRPV1 ag)
Fc1ccc(Nc2ncnc3c2nc2n3CCCCC2)c(F)c1	none (no result: TRPV1 PAM, ELG1 repair inh, TRPV1 ag, Giardia killer)
CCc1ccc(-n2c(SCc3ccccc3C)nc3[nH]ncc3c2=O)cc1	none (no result: TRPV1 PAM, ELG1 repair inh, TRPV1 ag, Giardia killer)
Cc1sc2c(c1C)c(=O)n(CCc1ccccc1)c(=O)n2Cc1ccc(C(C)(C)C)cc1	none (no result: TRPV1 PAM, ELG1 repair inh, TRPV1 ag, Giardia killer)
Cc1ccc(-c2nc3sc(CCNC(=O)c4ccc(F)c(F)c4)c(C)n3n2)cc1	none (no result: TRPV1 PAM, ELG1 repair inh, TRPV1 ag, Giardia killer)
CCc1ccc(NC(=O)Cn2c(C(=O)OC)cc3oc(C)cc32)cc1	none (no result: TRPV1 PAM, ELG1 repair inh, TRPV1 ag, Giardia killer)
CCCC(=O)Nc1nc(C)c(-c2csc(Nc3cc(OC)ccc3OC)n2)s1	ELG1 repair inh 5.17µM
COc1ccc(CCC(C)NC(=O)Cc2ccc(OC)c(OC)c2)c(OC)c1 (configuration not stated)	ELG1 repair inh 18µM
CCOc1cc(CN2CCN(c3cccc(C(F)(F)F)c3)CC2)ccc1OC	ELG1 repair inh 26µM
COc1ccc2nc3sc(C(=O)N4CCN(c5ccc(F)cc5)CC4)cc3cc2c1	none (no result: TRPV1 PAM, ELG1 repair inh, TRPV1 ag, Giardia killer)
CC(/C=N/NC(=O)c1cc(-c2ccncc2)nc2ccccc12)=C\c1ccco1	FUS suppressor 28µM, ELG1 repair inh inconclusive
O=C(NCc1cccnc1)C1CCC(c2ccc(Cl)cc2)CC1 (configuration not stated)	ELG1 repair inh 9.2µM, TRPV1 ag 115
O=C(CSCC(=O)N1CCOCC1)Nc1nc(-c2ccccc2)cs1	ELG1 repair inh inconclusive
O=C(C1CCCN(S(=O)(=O)c2cccc3nsnc23)C1)N1CC=C(c2ccccc2)CC1 (configuration not stated)	FUS suppressor inconclusive, ELG1 repair inh inconclusive
Cc1ccc(S(=O)(=O)N2CCOCC2)cc1C(=O)N(Cc1nnc(-c2ccccc2Cl)o1)C1CC1	ELG1 repair inh 10.3µM
COc1ccc(CN2CCN(C(=O)c3cccc4ccccc34)CC2)cc1OC	ELG1 repair inh 12µM
O=c1[nH]c(CN2CCN(c3ccccc3O)CC2)nc2scc(-c3ccccc3Cl)c12	FUS suppressor inconclusive, ELG1 repair inh 21µM
COc1ccc(N2CCN(C(CNC(=O)C(=O)NCCc3ccccc3)c3cccnc3)CC2)cc1 (configuration not stated)	none (no result: TRPV1 PAM, ELG1 repair inh, TRPV1 ag, Giardia killer)
CCOC(=O)c1sc(N(Cc2ccccc2)C(=O)COC(=O)c2ccccc2O)nc1C	none (no result: FUS suppressor)
CCC(C)Cn1c(C)nc2ccccc21 (configuration not stated)	ELG1 repair inh 9.2µM
CCOc1nc(Nc2ccc(F)cc2)nc(N2CCN(c3ccc(OC)cc3)CC2)n1	ELG1 repair inh inconclusive
CCn1cc([N+](=O)[O-])c(C(=O)Nc2ccn(Cc3ccccc3)n2)n1	none (no result: FUS suppressor)
